# Targets with a hit are over-represented here; the source holds about 7,900 in all. About 0.6% of all pairs of compound and target were hits. Values without a mark were called inactive.
# Experiments:
# Test in all cases: log2 fold change, soluble protein after heating vs DMSO (PISA); higher = thermal stabilisation; K562 cells, 10 uM, 30 min; active = over 0.2 and 3.5 SD of the protein, either way, in both replicates (recomputed)
# [1] = compound: CS(=O)(=O)c1ccc(-c2cnc(N)c(C(=O)Nc3ccccc3)n2)cc1
# Summary of the method: (§1)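 Quantification of soluble protein used TMTpro 16plex LC-MS/MS, with channel sums equalised. Samples were the supernatant after 21,000xg for 90 min of pooled aliquots from K562 cells (2×10^6 cells/mL) treated with 10 μM compound for 30 min, heated for 3 min over 48°C-58°C, and extracted in PBS with 0.5% NP-40 at 4°C. Values, from duplicates, describe thermal stability against control samples on a log2 fold-change scale.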
# crizotinib = compound: C[C@@H](Oc1cc(-c2cnn(C3CCNCC3)c2)cnc1N)c1c(Cl)ccc(F)c1Cl [crizotinib]
# Summary of the method: as §1
# [2] = compound: C[C@@H]1COCCN1C2=NC(=NC(=C2)C3(CC3)S(=O)(=O)C)C4=C5C=CNC5=CC=C4
# Summary of the method: as §1
# gandotinib = compound: Cc1cc(Nc2cc(CN3CCOCC3)c3nc(C)c(Cc4ccc(Cl)cc4F)n3n2)n[nH]1 [gandotinib]
# Summary of the method: as §1
# tozasertib = compound: Cc1cc(Nc2cc(N3CCN(C)CC3)nc(Sc3ccc(NC(=O)C4CC4)cc3)n2)n[nH]1 [tozasertib]
# Summary of the method: as §1
# doramapimod = compound: Cc1ccc(-n2nc(C(C)(C)C)cc2NC(=O)Nc2ccc(OCCN3CCOCC3)c3ccccc23)cc1 [doramapimod]
# Summary of the method: as §1
# ispinesib = compound: Cc1ccc(C(=O)N(CCCN)[C@@H](c2nc3cc(Cl)ccc3c(=O)n2Cc2ccccc2)C(C)C)cc1 [ispinesib]
# Summary of the method: as §1
# bafetinib = compound: Cc1ccc(NC(=O)c2ccc(CN3CC[C@H](N(C)C)C3)c(C(F)(F)F)c2)cc1Nc1nccc(-c2cncnc2)n1 [bafetinib]
# Summary of the method: as §1
# [3] = compound: Cc1cccc(CC(=O)N2CCc3c2ccc(-c2cn(C)c4ncnc(N)c24)c3F)n1
# Summary of the method: as §1
# nilotinib = compound: Cc1cn(-c2cc(NC(=O)c3ccc(C)c(Nc4nccc(-c5cccnc5)n4)c3)cc(C(F)(F)F)c2)cn1 [nilotinib]
# Summary of the method: as §1
# [4] = compound: Cc1nc(Nc2n[nH]c3c2CN(C(=O)N[C@H](CN(C)C)c2ccccc2)C3(C)C)c2sccc2n1
# Summary of the method: as §1
# [5] = compound: Cc1ncc(-c2ccnc(Nc3ccc(S(C)(=O)=O)cc3)n2)n1C(C)C
# Summary of the method: as §1
# [6] = compound: Cn1cc(-c2ccc3nnc(C(F)(F)c4ccc5ncccc5c4)n3n2)cn1
# Summary of the method: as §1
# tipifarnib = compound: Cn1cncc1[C@@](N)(c1ccc(Cl)cc1)c1ccc2c(c1)c(-c1cccc(Cl)c1)cc(=O)n2C [tipifarnib]
# Summary of the method: as §1
# mubritinib = compound: FC(F)(F)c1ccc(/C=C/c2nc(COc3ccc(CCCCn4ccnn4)cc3)co2)cc1 [mubritinib]
# Summary of the method: as §1
# [7] = compound: C[C@H](C1=CC=C(C=C1)C(=O)NC2=C3C=CNC3=NC=C2)N
# Summary of the method: as §1
# duvelisib = compound: C[C@H](Nc1ncnc2nc[nH]c12)c1cc2cccc(Cl)c2c(=O)n1-c1ccccc1 [duvelisib]
# Summary of the method: as §1
# [8] = compound: Cc1cc(SCc2sc(-c3ccc(C(F)(F)F)cc3)nc2C)ccc1OCC(=O)O
# Summary of the method: as §1
# dasatinib = compound: Cc1nc(Nc2ncc(C(=O)Nc3c(C)cccc3Cl)s2)cc(N2CCN(CCO)CC2)n1 [dasatinib]
# Summary of the method: as §1
# [9] = compound: Cn1cc(-c2ccc3c(c2)CCN3C(=O)Cc2cccc(C(F)(F)F)c2)c2c(N)ncnc21
# Summary of the method: as §1
# Sequence of UniProt P46527 (P46527 whole entry, looked up): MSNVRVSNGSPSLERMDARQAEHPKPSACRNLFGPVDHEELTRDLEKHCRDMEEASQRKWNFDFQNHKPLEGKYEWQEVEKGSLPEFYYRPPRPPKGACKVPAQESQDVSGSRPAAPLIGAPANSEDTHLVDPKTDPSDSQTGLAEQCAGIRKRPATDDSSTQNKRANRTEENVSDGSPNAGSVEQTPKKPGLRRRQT
# Sequence of UniProt Q9NPF2 (Q9NPF2 whole entry, looked up): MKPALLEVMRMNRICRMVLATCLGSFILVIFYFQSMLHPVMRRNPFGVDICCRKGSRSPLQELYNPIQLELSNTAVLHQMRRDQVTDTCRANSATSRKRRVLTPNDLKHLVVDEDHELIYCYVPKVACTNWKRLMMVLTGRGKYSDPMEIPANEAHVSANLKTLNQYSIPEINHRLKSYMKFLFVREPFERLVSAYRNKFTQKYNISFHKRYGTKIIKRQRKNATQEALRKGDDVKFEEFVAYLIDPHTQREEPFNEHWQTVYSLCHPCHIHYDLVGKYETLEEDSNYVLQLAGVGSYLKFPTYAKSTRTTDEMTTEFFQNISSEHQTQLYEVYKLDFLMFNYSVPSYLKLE
# Sequence of UniProt Q13901 (Q13901 whole entry, looked up): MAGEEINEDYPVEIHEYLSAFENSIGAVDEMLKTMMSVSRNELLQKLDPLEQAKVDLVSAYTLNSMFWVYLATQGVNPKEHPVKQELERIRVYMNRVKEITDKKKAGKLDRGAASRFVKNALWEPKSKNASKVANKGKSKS
# Sequence of UniProt Q53ET0 (Q53ET0 whole entry, looked up): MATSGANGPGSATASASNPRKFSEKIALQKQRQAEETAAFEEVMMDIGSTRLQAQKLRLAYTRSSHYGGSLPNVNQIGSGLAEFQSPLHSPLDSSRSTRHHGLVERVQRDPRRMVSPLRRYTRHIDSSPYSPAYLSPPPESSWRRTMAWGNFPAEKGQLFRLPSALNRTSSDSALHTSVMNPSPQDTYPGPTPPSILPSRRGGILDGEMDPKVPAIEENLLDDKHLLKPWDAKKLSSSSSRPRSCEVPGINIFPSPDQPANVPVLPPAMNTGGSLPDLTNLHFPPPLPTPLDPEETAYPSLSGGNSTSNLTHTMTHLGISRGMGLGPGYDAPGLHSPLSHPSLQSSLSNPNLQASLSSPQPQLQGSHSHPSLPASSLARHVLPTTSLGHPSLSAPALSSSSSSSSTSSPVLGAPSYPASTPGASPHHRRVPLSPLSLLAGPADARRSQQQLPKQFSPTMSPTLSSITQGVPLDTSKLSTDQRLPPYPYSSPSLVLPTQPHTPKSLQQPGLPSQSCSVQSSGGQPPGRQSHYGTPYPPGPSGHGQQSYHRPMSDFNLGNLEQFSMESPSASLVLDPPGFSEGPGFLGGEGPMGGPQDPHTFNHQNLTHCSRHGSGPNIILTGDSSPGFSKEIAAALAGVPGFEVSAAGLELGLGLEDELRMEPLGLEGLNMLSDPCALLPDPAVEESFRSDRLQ
# Sequence of UniProt Q00536 (Q00536 whole entry, looked up): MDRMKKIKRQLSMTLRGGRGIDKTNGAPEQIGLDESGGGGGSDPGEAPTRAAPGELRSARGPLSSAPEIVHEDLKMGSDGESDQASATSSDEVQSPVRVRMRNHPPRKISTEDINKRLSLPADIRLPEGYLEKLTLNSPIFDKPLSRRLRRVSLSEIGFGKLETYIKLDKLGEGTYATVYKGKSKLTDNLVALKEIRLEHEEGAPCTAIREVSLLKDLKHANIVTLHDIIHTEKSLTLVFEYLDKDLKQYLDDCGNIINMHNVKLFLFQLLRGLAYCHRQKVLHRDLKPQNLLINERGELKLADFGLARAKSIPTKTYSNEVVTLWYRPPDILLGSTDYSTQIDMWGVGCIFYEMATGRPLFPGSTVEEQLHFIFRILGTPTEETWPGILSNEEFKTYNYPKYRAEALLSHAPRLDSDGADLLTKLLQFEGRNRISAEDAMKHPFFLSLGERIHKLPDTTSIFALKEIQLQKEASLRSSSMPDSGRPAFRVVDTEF
# Sequence of UniProt Q9UJA2 (Q9UJA2 whole entry, looked up): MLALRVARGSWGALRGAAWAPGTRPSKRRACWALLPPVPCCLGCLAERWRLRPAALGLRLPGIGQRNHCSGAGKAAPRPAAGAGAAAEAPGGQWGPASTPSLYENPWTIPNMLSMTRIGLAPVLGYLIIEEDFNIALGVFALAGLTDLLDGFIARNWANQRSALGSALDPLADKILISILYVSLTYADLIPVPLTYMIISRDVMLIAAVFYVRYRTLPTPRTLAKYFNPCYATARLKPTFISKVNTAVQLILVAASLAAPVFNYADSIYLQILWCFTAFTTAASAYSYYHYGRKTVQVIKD
# Sequence of UniProt Q9UNS2 (Q9UNS2 whole entry, looked up): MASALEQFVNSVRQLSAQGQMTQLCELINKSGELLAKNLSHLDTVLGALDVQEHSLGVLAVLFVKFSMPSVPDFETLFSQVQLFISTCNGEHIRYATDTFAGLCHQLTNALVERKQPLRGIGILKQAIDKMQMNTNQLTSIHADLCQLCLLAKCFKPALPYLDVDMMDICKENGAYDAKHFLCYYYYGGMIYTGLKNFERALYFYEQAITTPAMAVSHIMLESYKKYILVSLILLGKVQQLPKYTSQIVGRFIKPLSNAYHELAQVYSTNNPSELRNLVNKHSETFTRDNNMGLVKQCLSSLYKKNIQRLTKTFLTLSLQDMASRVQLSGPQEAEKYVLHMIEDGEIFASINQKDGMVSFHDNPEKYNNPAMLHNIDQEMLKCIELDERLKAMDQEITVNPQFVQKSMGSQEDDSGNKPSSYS
# Sequence of UniProt Q2TAC2 (Q2TAC2 whole entry, looked up): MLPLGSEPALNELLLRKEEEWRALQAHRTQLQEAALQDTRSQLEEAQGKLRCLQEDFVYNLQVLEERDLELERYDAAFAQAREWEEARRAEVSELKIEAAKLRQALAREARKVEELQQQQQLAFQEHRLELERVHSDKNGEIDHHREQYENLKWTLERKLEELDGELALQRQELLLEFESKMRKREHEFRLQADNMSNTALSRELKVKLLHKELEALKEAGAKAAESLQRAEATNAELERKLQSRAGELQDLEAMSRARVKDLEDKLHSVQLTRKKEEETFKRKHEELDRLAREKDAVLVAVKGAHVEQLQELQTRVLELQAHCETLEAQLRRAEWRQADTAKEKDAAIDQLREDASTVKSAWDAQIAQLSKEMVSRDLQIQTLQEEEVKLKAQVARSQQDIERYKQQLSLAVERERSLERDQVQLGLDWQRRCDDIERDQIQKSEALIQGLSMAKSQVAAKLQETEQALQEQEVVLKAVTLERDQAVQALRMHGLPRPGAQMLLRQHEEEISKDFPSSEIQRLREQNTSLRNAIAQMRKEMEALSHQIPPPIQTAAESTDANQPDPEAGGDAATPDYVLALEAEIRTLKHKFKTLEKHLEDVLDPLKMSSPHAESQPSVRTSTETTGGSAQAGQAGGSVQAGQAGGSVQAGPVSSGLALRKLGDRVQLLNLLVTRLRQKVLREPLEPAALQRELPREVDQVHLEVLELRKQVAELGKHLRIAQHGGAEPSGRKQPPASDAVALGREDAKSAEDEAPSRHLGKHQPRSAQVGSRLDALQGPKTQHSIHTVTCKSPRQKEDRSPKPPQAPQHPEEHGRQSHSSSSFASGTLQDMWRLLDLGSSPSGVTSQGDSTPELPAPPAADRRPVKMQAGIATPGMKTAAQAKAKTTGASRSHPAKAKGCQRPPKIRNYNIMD
# Sequence of UniProt O75503 (O75503 whole entry, looked up): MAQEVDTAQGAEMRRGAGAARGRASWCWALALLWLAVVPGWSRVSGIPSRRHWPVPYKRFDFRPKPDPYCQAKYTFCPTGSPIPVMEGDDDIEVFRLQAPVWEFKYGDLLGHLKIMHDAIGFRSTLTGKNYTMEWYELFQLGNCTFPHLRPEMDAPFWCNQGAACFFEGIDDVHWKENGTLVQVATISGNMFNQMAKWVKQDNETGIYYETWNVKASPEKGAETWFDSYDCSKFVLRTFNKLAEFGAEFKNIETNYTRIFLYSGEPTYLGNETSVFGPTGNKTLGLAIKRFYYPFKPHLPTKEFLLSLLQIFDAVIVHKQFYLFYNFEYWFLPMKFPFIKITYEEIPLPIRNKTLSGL
# Sequence of UniProt P51636 (P51636 whole entry, looked up): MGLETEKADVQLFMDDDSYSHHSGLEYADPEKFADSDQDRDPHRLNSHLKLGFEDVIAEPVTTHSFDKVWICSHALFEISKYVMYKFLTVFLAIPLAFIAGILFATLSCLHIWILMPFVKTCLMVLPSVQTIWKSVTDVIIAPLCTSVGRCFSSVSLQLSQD
# Sequence of UniProt Q14677 (Q14677 whole entry, looked up): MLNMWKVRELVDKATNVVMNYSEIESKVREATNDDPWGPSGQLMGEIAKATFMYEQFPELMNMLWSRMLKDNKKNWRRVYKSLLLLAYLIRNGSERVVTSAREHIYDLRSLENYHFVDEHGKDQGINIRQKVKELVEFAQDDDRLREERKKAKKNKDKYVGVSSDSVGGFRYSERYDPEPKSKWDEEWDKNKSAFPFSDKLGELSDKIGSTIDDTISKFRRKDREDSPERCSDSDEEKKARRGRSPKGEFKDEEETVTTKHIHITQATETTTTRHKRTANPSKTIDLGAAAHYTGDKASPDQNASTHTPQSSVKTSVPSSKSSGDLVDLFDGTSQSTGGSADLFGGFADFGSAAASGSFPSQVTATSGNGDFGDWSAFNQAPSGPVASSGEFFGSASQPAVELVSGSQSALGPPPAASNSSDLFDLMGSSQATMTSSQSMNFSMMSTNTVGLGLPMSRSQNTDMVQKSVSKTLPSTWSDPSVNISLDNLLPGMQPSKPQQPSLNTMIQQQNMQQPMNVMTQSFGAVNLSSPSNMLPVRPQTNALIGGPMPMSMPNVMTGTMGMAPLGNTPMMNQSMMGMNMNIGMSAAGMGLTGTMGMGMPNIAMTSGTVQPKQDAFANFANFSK
# Sequence of UniProt Q7Z4R8 (Q7Z4R8 whole entry, looked up): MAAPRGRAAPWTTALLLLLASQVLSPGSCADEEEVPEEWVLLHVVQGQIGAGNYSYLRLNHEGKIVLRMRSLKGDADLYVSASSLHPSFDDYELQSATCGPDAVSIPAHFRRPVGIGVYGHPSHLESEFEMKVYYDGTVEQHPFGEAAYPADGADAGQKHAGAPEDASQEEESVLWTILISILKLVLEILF
Target,log2 fold change [1],log2 fold change (crizotinib),log2 fold change [2],log2 fold change (gandotinib),log2 fold change (tozasertib),log2 fold change (doramapimod),log2 fold change (ispinesib),log2 fold change (bafetinib),log2 fold change [3],log2 fold change (nilotinib),log2 fold change [4],log2 fold change [5],log2 fold change [6],log2 fold change (tipifarnib),log2 fold change (mubritinib),log2 fold change [7],log2 fold change (duvelisib),log2 fold change [8],log2 fold change (dasatinib),log2 fold change [9]
COPS3 isoform 2 (UniProt Q9UNS2),0.054,0.046,0.116,-0.084,-0.165,0.028,-0.371,-0.19,-0.295,-0.041,0.227,-0.194,0.418,0.029,0.138,–,–,–,–,–
CRLS1 (UniProt Q9UJA2),-0.228,0.02,–,-0.083,0,0.023,–,–,0.012,0.01,-0.064,0.056,–,-0.138,0.007,-0.047,-0.025,0.05,0.101,-0.002
CAV2 (UniProt P51636),-0.067,-0.087,–,0.043,-0.115,0.13,–,-1.25 (active),-0.054,0.221,-0.082,0.008,–,0.136,0.066,–,0.075,0.035,0.033,–
CLINT1 isoform 3 (UniProt Q14677),-0.019,0.02,–,0.047,-0.025,0.012,-0.001,0.024,-0.083,0.042,0.037,-0.026,-0.083,0.017,0.045,0.159,-0.029,-0.097,0.264 (active),-0.071
C1D (UniProt Q13901),-0.073,0.06,-0.107,0.01,0.005,-0.089,0.007,-0.026,-0.013,0.059,-0.074,-0.027,0.018,0.151,0.132,–,–,–,–,–
C6orf120 (UniProt Q7Z4R8),0.069,-0.04,–,–,-0.032,0.134,-0.07,-0.145,–,-0.045,0.044,-0.048,-0.032,0.026,–,–,-0.052,0.113,0.029,–
CHST10 (UniProt O43529),0.235,-0.206,0.014,0.087,-0.037,0.015,-0.009,-0.036,0.052,0.092,-0.081,0.104,-0.09,0.05,0.064,0.009,–,–,–,0.071
CRTC2 (UniProt Q53ET0),-0.02,-0.077,0.08,–,-0.057,0.062,0.012,-0.035,–,0.038,0.01,-0.094,-0.081,-0.092,0.022,–,–,–,–,–
CDK16 isoform 2 (UniProt Q00536),0.03,-0.036,0.06,0.436 (active),–,-0.022,-0.046,0.038,-0.047,0.013,0.619 (active),0.679 (active),0.013,-0.072,0.035,-0.07,0.058,0.096,0,-0.014
CHST11 (UniProt Q9NPF2),0.056,-0.106,-0.037,0.029,-0.033,0.087,-0.068,-0.01,-0.117,0.049,-0.026,0.008,-0.249,-0.012,-0.064,0.019,–,–,–,0.039
CDKN1B (UniProt P46527),-0.017,-0.018,-0.295,0.077,–,-0.071,-0.01,-0.001,-0.05,0.013,-0.097,0.149,0.04,0.009,0.114,-0.065,0.059,-0.06,0.004,0.108
CLN5 (UniProt O75503),0.136,-0.733,0.06,-0.077,-0.115,0.044,–,-0.945 (active),0.019,0.041,-0.508,0.026,–,0.002,-0.169,0.046,0.093,0.073,-0.46,-0.119
CCDC57 (UniProt Q2TAC2),-0.026,0.06,0.065,–,0.04,-0.035,-0.034,-0.025,–,-0.044,-0.023,-0.021,-0.021,-0.023,0.031,0.139,–,–,–,0.068

# — the supplement of paper PMC10849652
